Bioassay records from PubChem.
D2 ag-1 = agonists of human D2 dopamine receptor (beta-arrestin); P14416; DiscoveRx PathHunter D2 beta-arrestin, luminescence, 90 min; 100% = 57 uM dopamine signal; activation, % (test concentration not listed); hit rate 0.084% among 360,000; in the data active = activation above about 40%; inconclusive = between about 15% and that limit
Target sequence (P14416 whole entry, looked up): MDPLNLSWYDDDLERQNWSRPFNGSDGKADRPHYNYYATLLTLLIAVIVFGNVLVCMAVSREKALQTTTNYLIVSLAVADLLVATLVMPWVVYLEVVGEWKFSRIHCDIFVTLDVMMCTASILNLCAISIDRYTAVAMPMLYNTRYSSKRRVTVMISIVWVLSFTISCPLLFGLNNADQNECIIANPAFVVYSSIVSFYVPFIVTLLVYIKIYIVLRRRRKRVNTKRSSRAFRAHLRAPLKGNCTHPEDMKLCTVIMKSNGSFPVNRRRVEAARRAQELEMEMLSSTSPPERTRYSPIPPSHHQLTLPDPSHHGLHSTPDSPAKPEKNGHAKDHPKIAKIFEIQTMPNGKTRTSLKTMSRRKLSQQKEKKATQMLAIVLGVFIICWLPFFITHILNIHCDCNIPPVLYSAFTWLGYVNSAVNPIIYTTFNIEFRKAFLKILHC
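DiscoveRx PathHunter D2 beta-arrestin cells (2,100/well) attached overnight, then compound-stimulated 90 min at 37 C in HBSS/10 mM HEPES/0.1% Tween-20 buffer; beta-galactosidase complementation read by luminescence after 1 h at ambient temperature. Dopamine 57 uM final (EC100) as control.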
D2 PAM-1 = positive allosteric modulators of human D2 dopamine receptor. P14416. HEK293 T-REx D2, calcium flux, EC20 dopamine potentiation. potentiation, % at 10 µM. hit rate 0.34% among 340,000;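 active = potentiation over 3 SD above the plate norm, cut at about 30% in these data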
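Cells plated with tetracycline inducer and held overnight at 30 C; calcium dye loaded 30–90 min at room temperature; baseline taken, compound added and read 180 s; EC20 dopamine then added and read 180 s.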
D2 antagonist = D2 dopamine receptor (human) antagonism | P14416 | HEK293 TREx D2 cells, calcium flux, dopamine EC80 | inhibition, % at 10 µM | hit rate 2% among 340,000 | AID 485344; in the data active = inhibition above about 30%; inactive = below that, where a call was filed
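Inhibition of EC80 dopamine-driven calcium flux, recorded kinetically, defines activity here; cells are a tetracycline-induced HEK293 T-REx line expressing force-coupled D2.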
Anesthetic bind = candidate novel general anesthetic via apoferritin binding. P02791. apoferritin/1-aminoanthracene competitive binding, fluorescence. Potency, µM (top dose mostly 77.5 µM), hits mostly inhibitors. hit rate 0.074% among 350,000. AID 485281; active = well fitted inhibition curve with a large enough effect; inconclusive = small, poorly fitted or top-dose-only effect; inactive = no such curve, though single readings can be large or run the other way; note: nearly all actives have a fitted effect of over 20% in size
Target sequence (P02791 2-175 limits assumed): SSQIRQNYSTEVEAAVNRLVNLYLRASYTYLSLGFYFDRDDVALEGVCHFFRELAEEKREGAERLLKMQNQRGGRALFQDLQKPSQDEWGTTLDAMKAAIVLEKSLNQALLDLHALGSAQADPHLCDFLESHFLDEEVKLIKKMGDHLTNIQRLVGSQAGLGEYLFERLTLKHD
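Read-out: endpoint 1-AMA fluorescence, excitation 380 nm and emission 535 nm, after compounds sit 10 min at room temperature with 10 uM horse-spleen apoferritin in 50% saturated 1-AMA/PBS. Values come from four-parameter Hill fits.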
D2 ag-2 = activates the human D2 dopamine receptor | P14416 | HEK293 T-REx D2 cells, calcium flux agonist mode | activation, % at 2 µM | hit rate 0.53% among 340,000 | AID 485358;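 active = activation over 3 SD above normal in the single-dose calcium agonist read, cut at about 30% in these data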
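Agonism is scored from calcium flux in a force-coupled, inducible HEK293 cell line expressing D2, read kinetically for 180 s after compound addition against dopamine controls.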
D2 PAM-2 = positive allosteric modulators of human D2 dopamine receptor; P14416; DiscoveRx D2 beta-arrestin cells, luminescence, 90 min; 100% = 57 uM dopamine signal; potentiation, % (test concentration not listed); hit rate 0.23% among 360,000; in the data active = potentiation above about 50%; inconclusive = mostly about 30% to 49%
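D2 cells co-treated with compound plus 50 nM dopamine (EC20) for 90 min at 37 deg C to detect potentiation. Beta-arrestin recruitment was read as enzyme-fragment luminescence after 1 h at ambient temperature. Full response was set by 57 uM dopamine.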
A number is an active result; – = inactive; ? = inconclusive; · = no result given. Shown are actives, neighbours in structure and some others; about 2.5% of the full set was active somewhere.

SMILES	D2 ag-1	D2 PAM-1	D2 antagonist	Anesthetic bind	D2 ag-2	D2 PAM-2
NC(=O)CCCCC(=O)OCCCc1cccs1	–	31	–	–	–	–
CCCCCOc1ccc(Br)cc1/C(C)=N/NC1=NCCN1	–	–	–	–	–	–
COC(=O)c1ccccc1NC(=O)C(=O)NCc1ccncc1	–	–	–	–	–	–
CCC/C(=N\NC(=O)CNC(=O)c1ccc(Cl)cc1)c1ccccc1	–	–	–	15.8µM	–	–
Cc1ccc(C(=O)Nc2nnc(SCc3cc(=O)c4c(C)ccc(C)c4[nH]3)s2)cc1	·	–	·	–	–	·
CN1C(=O)/C(=C/c2ccc(OCc3ccc(F)cc3)cc2)N(C)C1=S	–	·	·	–	·	–
CCc1ccccc1-n1ncc(C(=O)Nc2ccc(OC)cc2)c1C	–	·	·	·	·	–
CO/N=C(/CS(=O)(=O)Cc1ccccc1Cl)c1ccc(Cl)cc1Cl	–	–	43.1	–	–	–
COc1ccc(CN2CCC(Oc3ccc(C(=O)N4CCCCC4)cc3)CC2)cc1C	–	–	–	–	–	–
COc1cc(/C=C(\C#N)c2nc3ccccc3[nH]2)cc(OC)c1O	–	–	–	–	36	–
O=C(Cc1ccccc1)NC1CCN(S(=O)(=O)c2cccc(F)c2)CC1	–	–	–	–	–	–
CCOc1cccc(CN2CCCC(C(=O)c3cc(Cl)ccc3OC)C2)c1O (configuration not stated)	–	–	66	–	–	–
O=c1[nH]c(/C=C/c2ccc([N+](=O)[O-])cc2)c([N+](=O)[O-])c(=O)[nH]1	?	–	–	–	–	52
Cc1ccc(NC(=O)CCc2nnc3ccc(N4CCC(C)CC4)nn23)nc1	–	–	32.0	–	–	–
COc1ccccc1NC(=O)c1c(NCc2ccc(C)o2)sc2c1CCC(C)C2 (configuration not stated)	·	–	·	–	–	·
O=C(Nc1cccc(Cl)c1Cl)c1ccccc1OCC(=O)N1CCOCC1	–	·	·	–	·	–
Cc1cc(NC(=O)C2CC(=O)N(c3ccc(Cl)cc3)C2)no1 (configuration not stated)	–	·	–	–	–	–
COc1ccc(CC(=O)Nc2ccc(S(=O)(=O)Nc3nccs3)cc2)cc1	–	–	–	–	–	–
Cc1cc(C)c(OCCCCN(C)Cc2ccccc2)c(C)c1	–	–	33	–	–	–
COC(=O)c1coc(-c2ccc(OC)cc2)c1C(=O)OC	–	–	–	–	–	–
CCC(C)[C@H](NC(=O)[C@@H]1Cc2ccccc2CN1C(=O)OC(C)(C)C)C(=O)NCC1CCC(C(=O)O)CC1 (some centres not stated)	–	–	–	–	–	–
CSc1ccc(/C=C(\C(=O)O)c2ccc(S(=O)(=O)N3CCCC3)s2)cc1	–	–	35.5	·	–	–
COc1ccc(OC)c(N(C(=O)c2snc(C(N)=O)c2N)C(C(=O)NCc2ccccc2)c2ccc(O)cc2)c1 (configuration not stated)	–	–	43	–	–	–
Cc1ccc(SCC(=O)NCc2ccco2)cc1	–	–	–	–	–	–
CCCCN(C)C1=CC2=CC(=C(C#N)C#N)CCC2CC1 (configuration not stated)	–	–	73	–	140	–
SMILES	D2 ag-1	D2 PAM-1	D2 antagonist	Anesthetic bind	D2 ag-2	D2 PAM-2
COc1ccc(C(=O)NCCC2=CCCCC2)cc1OC	–	–	34.5	?	–	–
CCCCOc1ccc(C(C)NC(=O)CCS(=O)(=O)Cc2ccccc2F)cc1 (configuration not stated)	–	–	–	–	–	–
COP(=O)(/C=C/c1ccccc1)C(O)c1ccc(F)cc1 (configuration not stated)	–	–	45	–	–	–
COc1cc(OC)cc(C(=O)NCc2cccnc2)c1	–	30	–	–	–	–
O=C(CSc1nnc(-c2ccccc2)n1CC1CCCO1)N1CCCC1 (configuration not stated)	–	32	–	–	–	–
COc1ccc2c(c1)C=C(CN1CCN(Cc3ccccc3C)C(CCO)C1)CO2 (configuration not stated)	–	–	58	–	–	–
CCCCN(C=O)c1c(CC)nc2ccc(C(=O)NCCN(C)C)cn12	–	·	·	·	·	–
O=C(/C=C/c1ccccc1[N+](=O)[O-])Nc1cccnc1	–	–	–	–	–	–
CCCCC1=CC2=CC(=O)C(C)(OC(=O)CC)C(=O)C2=CN1Cc1ccc(OC)cc1 (configuration not stated)	–	–	30.9	–	–	–
Cc1[nH]c(=O)[nH]c(=O)c1Sc1ccccc1[N+](=O)[O-]	–	–	–	–	–	–
COc1ccc(CCC(C)NC2C3CC4CC(C3)CC2C4)cc1 (configuration not stated)	–	–	40	–	–	–
CC(=O)Nc1ccccc1-c1nc2ccccc2n(CC(=O)c2ccc(Br)cc2)c1=O	·	–	·	–	–	·
O=C(NNC(=S)NC(=O)c1ccccc1)c1ccc(O)cc1	–	–	–	–	–	–
O=P(c1ccccc1)(c1ccccc1)C(O)c1ccc(Br)cc1 (configuration not stated)	–	–	–	–	–	–
CC(C)c1ccc2occ(-c3nn[nH]n3)c(=O)c2c1	–	–	32.4	–	–	–
C=C(C)CSc1ncc(-c2cccc(C(F)(F)F)c2)cn1	–	–	–	?	–	–
Cc1cc(C(=O)CSC(C)c2nc3ccccc3c(=O)[nH]2)c(C)n1C (configuration not stated)	–	–	–	–	–	–
CC(=O)N/C(=C/c1cccnc1)C(=O)Nc1ccc(Cl)cc1	–	–	–	·	–	–
O=C(CC1C(=O)NCCN1Cc1ccc(F)cc1)NCCCn1cccn1 (configuration not stated)	–	–	–	–	–	–
O=C(c1ccc(F)cc1)N1CCC(C(=O)N2CCN(S(=O)(=O)c3cccc(F)c3)CC2)CC1	–	–	–	·	–	–
COCCN1C=C(C(=O)OC)C(c2cc(Br)c(OC)c(OC)c2)C(C(=O)OC)=C1	–	34	–	–	–	–
Cc1ccc(NC(=S)NC2CC3CCCC(C2)N3Cc2ccco2)cc1 (configuration not stated)	–	–	–	–	–	–
Cc1cccc(-n2c(-c3ccco3)nc3nc4ccccc4nc32)c1	·	–	70	–	–	·
Cc1ccc(C)c(OCc2cc(C(=O)N3CC[C@H](O)C3)no2)c1	–	–	–	–	–	–
CS(=O)(=O)N1CCc2cc(C(=O)Nc3cccc([N+](=O)[O-])c3)ccc21	–	–	–	–	–	–
COc1cccc(OCC(=O)O)c1	–	40	–	–	–	–
COc1cc2[nH]cc(C(=O)NCCc3ccccc3)c(=O)c2cc1OC	–	39	–	–	–	–
CC(C)Oc1ccc(CNC(=O)c2ccc3c(c2)N(C)CCS3)cc1	–	–	46.6	–	–	–
